Results taken from PubChem BioAssay (Tox21).
A number with no mark means an inactive call. Results filed as inconclusive are left out. Where a call stands in place of a potency, no number is given. The source made the active and inactive calls. Unless noted, the call rests on the fitted dose curve; in most records, active means well fitted curve in the direction sought with a large enough effect in the repeat runs; inconclusive means weak or mixed curves; inactive means flat fitted curve, though single readings scatter.

Legend:
[1] = qHTS assay to test for compound auto fluorescence at 535 nm (green) in HEK293 cells (AID 720680)
[2] = qHTS assay to test for compound auto fluorescence at 460 nm (blue) in HEK293 cell free culture (AID 720681)
Procedure, shortened: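 Test compounds were pinned into cell-free culture medium (DMEM with 10% FBS) and fluorescence was read directly at Ex/Em 405/460 nm. Signals were expressed as fluorescence equivalents of triamterene, with DMSO vehicle as control.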

[3] = qHTS assay to test for compound auto fluorescence at 535 nm (green) in HEK293 cell free culture (AID 720682)
Procedure, shortened: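 Intrinsic compound fluorescence is measured in culture medium containing 10% FBS, with excitation at 485 nm and detection at 535 nm, referenced to fluorescein.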

[4] = qHTS assay to test for compound auto fluorescence at 590 nm (red) in HEK293 cell free culture (AID 720683)
Procedure, shortened: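 Tox21 10K library compounds were pinned into cell-free DMEM with 10% FBS and fluorescence was read at excitation 540 nm. Activity is expressed as Rose Bengal sodium equivalency.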

[5] = qHTS assay to test for compound auto fluorescence at 590 nm (red) in HepG2 cell free culture (AID 720684)
Procedure, shortened: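 Measured in medium alone (MEM containing 10% FBS) following pintool addition of compound; emission at 590 nm with 540 nm excitation, referenced to Rose Bengal sodium.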

[6] = qHTS assay to test for compound auto fluorescence at 460 nm (blue) in HepG2 cell free culture (AID 720685)
Procedure, shortened: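 Compound (23 nL) or DMSO pinned into cell-free MEM with 10% FBS; blue fluorescence read at 405/460 nm excitation/emission, expressed as auto-fluorescence equivalency to triamterene.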

[7] = qHTS assay to test for compound auto fluorescence at 535 nm (green) in HepG2 cell free culture (AID 720686)
[8] = qHTS assay to test for compound auto fluorescence at 460 nm (blue) in HepG2 cells (AID 720687)
Procedure, shortened: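 Cells (2,000/well in MEM with 10% FBS) attached overnight at 37 C, then were exposed to compound or DMSO for 1 hr at 37 C, 5% CO2. Fluorescence read at Ex/Em 405/460 nm, expressed as triamterene-equivalent signal.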

[9] = target: Glucocorticoid receptor (Homo sapiens) (UniProt P04150); assay: qHTS assay to identify small molecule agonists of the glucocorticoid receptor (GR) signaling pathway (AID 720691; active means well fitted activation curve with a large enough effect in the signal ratio in the repeat runs, not every such curve was filed as active; the % refers to the signal ratio)
Sequence of Glucocorticoid receptor (Homo sapiens) (P04150 whole entry, looked up): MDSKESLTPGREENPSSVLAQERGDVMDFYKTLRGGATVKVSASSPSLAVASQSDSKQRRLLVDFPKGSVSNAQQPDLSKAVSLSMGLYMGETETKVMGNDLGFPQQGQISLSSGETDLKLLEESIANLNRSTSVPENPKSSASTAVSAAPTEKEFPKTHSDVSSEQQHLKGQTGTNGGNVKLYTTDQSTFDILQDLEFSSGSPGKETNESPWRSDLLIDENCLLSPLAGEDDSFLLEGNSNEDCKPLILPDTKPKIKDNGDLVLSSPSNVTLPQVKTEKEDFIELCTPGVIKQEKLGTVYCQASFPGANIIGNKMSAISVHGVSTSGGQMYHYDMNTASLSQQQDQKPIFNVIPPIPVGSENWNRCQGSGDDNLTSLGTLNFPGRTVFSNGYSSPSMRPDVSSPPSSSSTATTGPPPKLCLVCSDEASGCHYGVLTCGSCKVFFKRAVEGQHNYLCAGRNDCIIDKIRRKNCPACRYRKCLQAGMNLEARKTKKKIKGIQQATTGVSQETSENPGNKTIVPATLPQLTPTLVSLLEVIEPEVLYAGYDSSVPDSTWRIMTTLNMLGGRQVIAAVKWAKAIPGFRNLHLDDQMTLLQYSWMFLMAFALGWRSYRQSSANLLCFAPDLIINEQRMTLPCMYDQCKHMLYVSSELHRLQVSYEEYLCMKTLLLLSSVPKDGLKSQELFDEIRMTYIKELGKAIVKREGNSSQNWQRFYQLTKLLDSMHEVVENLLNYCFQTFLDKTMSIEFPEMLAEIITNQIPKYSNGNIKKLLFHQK
Procedure, shortened: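 Agonist mode in a HeLa line carrying a GRE-controlled beta-lactamase reporter. Compounds act for 18 h at 37 C before a 2 h room-temperature FRET substrate step and fluorescence reading.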

[10] = target: Glucocorticoid receptor (Homo sapiens) (UniProt P04150); assay: qHTS assay to identify small molecule antagonists of the glucocorticoid receptor (GR) signaling pathway (AID 720692; active means well fitted inhibition curve with a large enough effect in the signal ratio in the repeat runs, not every such curve was filed as active; the % refers to the signal ratio; further: potency means the concentration at half of the fitted maximal effect)
Procedure, shortened: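 Cells plated, rested 4 h at 37 C/5% CO2; compounds in DMSO pin-transferred; dexamethasone added to 5 nM final; 18 h at 37 C; B/G FRET substrate added, 2 h room temperature; fluorescence measured.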

| SMILES | outcome [1] | Potency [2] | outcome [3] | outcome [4] | outcome [5] | Potency [6] | outcome [7] | Potency [8] | Potency [9] | Potency [10] | fluorescence, % of fluorescein [1] | fluorescence, % of fluorescent control [2] | activity change [3] | fluorescence, % of fluorescent control [4] | fluorescence, % of Rose Bengal [5] | fluorescence, % of fluorescent control [6] | fluorescence, % of fluorescein control [7] | fluorescence, % of fluorescent control [8] |
| --- | --- | --- | --- | --- | --- | --- | --- | --- | --- | --- | --- | --- | --- | --- | --- | --- | --- | --- |
| CC(C)(O)Cc1ccccc1 | inactive | inactive | inactive | inactive | inactive | inactive | inactive | inactive | inactive | inactive |  |  |  |  |  |  |  |  |
| O=S(=O)(O)c1ccccc1O | inactive | inactive | inactive | inactive | inactive | inactive | inactive | inactive | inactive | inactive |  |  |  |  |  |  |  |  |
| OCCCCCCO | inactive | inactive | inactive | inactive | inactive | inactive | inactive | inactive | inactive |  |  |  |  |  |  |  |  |  |
| CC(C=O)Cc1ccc(C(C)C)cc1 (configuration not stated) | inactive | inactive | inactive | inactive | inactive | inactive | inactive | inactive | inactive | inactive |  |  |  |  |  |  |  |  |
| Fc1ccccc1-c1ccccc1 | inactive | inactive | inactive | inactive | inactive | inactive | inactive | inactive | inactive | inactive |  |  |  |  |  |  |  |  |
| CCn1cc(C(=O)O)c(=O)c2cc(F)c(N3CCN(C)CC3)cc21 | inactive | inactive | inactive | inactive | inactive | inactive | inactive | inactive | inactive |  |  |  |  |  |  |  |  |  |
| CC1=CCC2C(C1)C2(C)C (configuration not stated) | inactive | inactive | inactive | inactive | inactive | inactive | inactive | inactive | inactive | inactive |  |  |  |  |  |  |  |  |
| CC(C)COC(=O)C(C)C | inactive | inactive | inactive | inactive | inactive | inactive | inactive | inactive | inactive | inactive |  |  |  |  |  |  |  |  |
| CC(C)c1cccc(C(C)C)c1N | inactive | inactive | inactive | inactive | inactive | inactive | inactive | inactive | inactive | inactive |  |  |  |  |  |  |  |  |
| C=CC(=O)N1CCOCC1 | inactive | inactive | inactive | inactive | inactive | inactive | inactive | inactive | inactive |  |  |  |  |  |  |  |  |  |
| CCCCCCC(CCCCCCCCCCC(=O)OCC(COC(C)=O)OC(C)=O)OC(C)=O (configuration not stated) | inactive | inactive | inactive | inactive | inactive | inactive | inactive | inactive | inactive |  |  |  |  |  |  |  |  |  |
| COC(=O)CCCC(=O)O | inactive | inactive | inactive | inactive | inactive | inactive | inactive | inactive | inactive |  |  |  |  |  |  |  |  |  |
| CN(C)C(=O)C(CCN1CCC(O)(c2ccc(Cl)cc2)CC1)(c1ccccc1)c1ccccc1 | inactive | inactive | inactive | inactive | inactive | inactive | inactive | inactive | inactive |  |  |  |  |  |  |  |  |  |
| CO[Si](CCCNCCC[Si](OC)(OC)OC)(OC)OC | inactive | inactive | inactive | inactive | inactive | inactive | inactive | inactive | inactive | inactive |  |  |  |  |  |  |  |  |
| NC1CCN(c2cccc(Cl)n2)CC1 | inactive | inactive | inactive | inactive | inactive | inactive | inactive | inactive | inactive | inactive |  |  |  |  |  |  |  |  |
| Nc1cc(C(Cl)=C(Cl)Cl)c(S(N)(=O)=O)cc1S(N)(=O)=O | inactive | inactive | inactive | inactive | inactive | inactive | inactive | inactive | inactive | inactive |  |  |  |  |  |  |  |  |
| O=C(O)Cc1cc(I)c(Oc2cc(I)c(O)c(I)c2)c(I)c1 | inactive | inactive | inactive | inactive | inactive | inactive | inactive | inactive | inactive | 10.7 µM (active) |  |  |  |  |  |  |  |  |
| NC(N)=NS(=O)(=O)c1ccc(N)cc1 |  |  |  |  |  |  |  |  | inactive | inactive | 0.0406% [at 18.6 µM] | -0.0354% [at 18.6 µM] | 0.0753% [at 18.6 µM] | -0.0082% [at 18.6 µM] | 0.343% [at 18.6 µM] | -0.0031% [at 18.6 µM] | -0.0207% [at 18.6 µM] | -0.0417% [at 18.6 µM] |
| NC(=O)CCCCC1CCSS1 (configuration not stated) | inactive | inactive | inactive | inactive | inactive | inactive | inactive | inactive | inactive | inactive |  |  |  |  |  |  |  |  |
| CCC(=O)/C=C/c1ccc(OC)cc1 | inactive | inactive | inactive | inactive | inactive | inactive | inactive | inactive | inactive |  |  |  |  |  |  |  |  |  |
| CC(C)CCCC(C)CCCC(C)CCCCC(C)CCCC(C)CCCC(C)C (configuration not stated) | inactive | inactive | inactive | inactive | inactive | inactive | inactive | inactive | inactive |  |  |  |  |  |  |  |  |  |
| Nc1nc(F)nc2c1ncn2[C@@H]1O[C@H](CO)[C@@H](O)[C@@H]1O | inactive | inactive | inactive | inactive | inactive | inactive | inactive | inactive | inactive | inactive |  |  |  |  |  |  |  |  |
